Assay results as given in PubChem BioAssay (NCATS).
Results filed as inconclusive are left out. Activity calls are given as the source filed them. Unless noted, the call rests on the fitted dose curve; in most records, active means well fitted curve in the direction sought with a large enough effect; inconclusive means small, poorly fitted or top-dose-only effect, or another doubt; inactive means no such curve, though single readings can be large; an effect the other way counts as inactive or inconclusive.

Experiments:
[1] = molecular target: Glucocorticoid receptor (Homo sapiens) (UniProt P04150); experiment: qHTS assay for small molecule antagonists of glucocorticoid receptor signaling (AID 588533; active means well fitted inhibition curve with a large enough effect in the signal ratio, with a control signal flat, not every such curve was filed as active; the % refers to the signal ratio;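 further: cells stimulated with 2 nM dexamethasone as agonist; on the % scale 0 is the no-effect control and ±100 the full control effect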)
Outline: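 Antagonist-mode qHTS: compound titrations added to GRE-bla HeLa cells, then dexamethasone 2 nM final; 18 h, 37 C. CCF4 FRET fluorescence normalized to dexamethasone and DMSO; IC50 from Hill fit.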

[2] = qHTS assay for small molecule antagonists of peroxisome proliferator-activated receptor delta signaling (AID 588535; active means well fitted inhibition curve with a large enough effect in the signal ratio, with a control signal flat, not every such curve was filed as active; the % refers to the signal ratio;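 on max response: cells co-treated with a PPAR-delta agonist as stimulator during compound exposure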); details: HEK293T PPARd-UAS-bla, beta-lactamase FRET ratio, 18 h; 460 nm channel
Outline: (§1)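 GeneBLAzer PPAR-delta-UAS-bla HEK293T cells in medium with 2% charcoal/dextran FBS were preincubated 5 hrs at 37 C, then given compounds, incubated 18 hrs at 37 C, and read by CCF4 beta-lactamase fluorescence; IC50 from Hill fits.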

[3] = molecular target: Peroxisome proliferator-activated receptor delta (Homo sapiens) (UniProt Q03181); experiment: as above
Outline: as §1

[4] = molecular target: Peroxisome proliferator-activated receptor gamma (Homo sapiens) (UniProt P37231); experiment: qHTS assay for small molecule agonists of peroxisome proliferator-activated receptor gamma signaling (AID 588536; active means well fitted curve in the direction sought with a large enough effect in the signal ratio, with a control signal flat, not every such curve was filed as active; the % refers to the signal ratio;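 further: 0% = DMSO basal wells and 100% = rosiglitazone at 2 µM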)
Outline: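 Ratiometric blue/green fluorescence (405 nm excitation; 460 and 530 nm emission) from CCF4-loaded HEK293 reporter cells serves as signal. Exposure to test compounds lasts 16 h at 37 C in medium containing 1% charcoal/dextran-treated serum.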

[5] = molecular target: Peroxisome proliferator-activated receptor gamma (Homo sapiens) (UniProt P37231); experiment: qHTS assay for small molecule antagonists of peroxisome proliferator-activated receptor gamma signaling (AID 588537; active means well fitted inhibition curve with a large enough effect in the signal ratio, with a control signal flat, not every such curve was filed as active; the % refers to the signal ratio;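 further: reporter cells co-stimulated with 50 nM rosiglitazone agonist during compound treatment; % of control where 0% means no effect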)
Outline: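 PPAR-gamma-UAS-bla HEK293 cells (3000/well, 1% charcoal/dextran-stripped FBS) were preincubated 6-6.5 h at 37 C, given titrated compounds, then stimulated with 50 nM rosiglitazone for 16 h. Beta-lactamase activity was read with CCF4 dye; IC50 came from Hill fits.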

[6] = molecular target: Vitamin D3 receptor (Homo sapiens) (UniProt P11473); experiment: qHTS assay for small molecule antagonists of vitamin D receptor signaling (AID 588541; calls by dose curve;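 further: receptor activated by calcitriol during compound treatment; series mostly up to about 77 µM; on the % scale 0 is the no-effect control and ±100 the full control effect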)
Outline: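 VDR-UAS-bla HEK293T cells (2000/well, 2% charcoal-stripped FBS) were treated with titrated compounds plus 1-alpha,25-dihydroxyvitamin D3 (50 nM or 3 nM final) for 16 h at 37 C. CCF4 beta-lactamase fluorescence was read; Hill fits gave IC50.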

[7] = molecular target: Vitamin D3 receptor (Homo sapiens) (UniProt P11473); experiment: qHTS assay for small molecule agonists of vitamin D receptor signaling (AID 588543; calls by dose curve;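 further: 0% = DMSO basal and 100% = reference agonist control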)
Outline: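 Reporter cells (HEK293T, VDR-UAS-bla) were seeded in medium with 2% charcoal-stripped serum and incubated 5 h, then compounds in concentration series were added for 16 h at 37 °C. Stimulation was scaled between DMSO basal and 50 nM 1α,25-dihydroxyvitamin D3.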

[8] = qHTS assay for small molecule agonists of retinoid X receptor alpha signaling (AID 588544; calls by dose curve;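 on activation: 0% = DMSO basal wells and 100% = reference agonist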); details: HEK293T RXRa-UAS-bla, beta-lactamase reporter, 18 h; 530 nm emission
[9] = molecular target: Retinoic acid receptor RXR-alpha (Homo sapiens) (UniProt P19793); experiment: as above
[10] = molecular target: Thyroid hormone receptor beta (Homo sapiens) (UniProt P10828); experiment: qHTS assay for small molecule agonists of thyroid hormone receptor beta signaling (AID 588545; calls by dose curve;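 further: 0% = DMSO only and 100% = 10 nM T3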)
Outline: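 TR-UAS-bla-GripTite HEK 293 cells in medium with 2% charcoal/dextran FBS, 0.1 mM NEAA and 1 mM sodium pyruvate were treated with titrated compounds for 18 hrs at 37 C. Beta-lactamase reporter was read with CCF4 dye (ex 405, em 460/530 nm); EC50 from Hill fits.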

[11] = qHTS assay for small molecule antagonists of retinoid X receptor alpha signaling (AID 588546; active means well fitted inhibition curve with a large enough effect in the signal ratio, with a control signal flat, not every such curve was filed as active; the % refers to the signal ratio;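 further: cells stimulated with 9-cis-retinoic acid as agonist; on the % scale 0 is the no-effect control and ±100 the full control effect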); details: HEK293T RXRa-UAS-bla, beta-lactamase ratio, antagonist mode; measured here: W530 green channel, cytotoxicity proxy
Outline: (§2)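 Beta-lactamase reporter inhibition, read as CCF4 fluorescence ratio (ex 405, em 460/530 nm) after 2 h at RT. HEK293T UAS-bla cells, 2500/well, were stimulated with 9-cis-RA at 500 or 100 nM final alongside test compound for 18 h at 37 C.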

[12] = molecular target: Retinoic acid receptor RXR-alpha (Homo sapiens) (UniProt P19793); experiment: as above; details: HEK293T RXRa-UAS-bla, beta-lactamase ratio, antagonist mode
Outline: as §2

[13] = molecular target: Thyroid hormone receptor beta (Homo sapiens) (UniProt P10828); experiment: qHTS assay for small molecule antagonists of thyroid hormone receptor beta signaling (AID 588547; active means well fitted inhibition curve with a large enough effect in the signal ratio, with a control signal flat, not every such curve was filed as active; the % refers to the signal ratio;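 further: cells stimulated with 0.4 nM T3 agonist during compound exposure; series mostly up to about 77 µM; on the % scale 0 is the no-effect control and ±100 the full control effect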); details: TR-UAS-bla HEK293, beta-lactamase ratio, antagonist mode, 18 h
Outline: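 TR-UAS-bla GripTite HEK293 cells in 2% charcoal/dextran FBS medium were preincubated 4 h at 37 C, given compound (0.59 nM to 92 uM) plus 0.4 nM T3 (final) for 18 h, then CCF4 for 2 h at RT; Hill fit gave IC50.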

[14] = qHTS assay for small molecule agonists of the antioxidant response element (ARE) signaling pathway (AID 651741; active means well fitted activation curve with a large enough effect in the signal ratio; the % refers to the signal ratio; further: potency means the concentration at half of the fitted maximal effect; on activation: % of control where 0% means no effect)
Outline: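 ARE-bla HepG2 cells (beta-lactamase reporter under ARE control) were plated at 2,000 cells/well, preincubated 5 h at 37 C/5% CO2, then treated with DMSO-dissolved compounds for 16 h at 37 C; LiveBLAzer B/G FRET substrate added, fluorescence read after 2 h at room temperature.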

[15] = qHTS assay for small molecule activators of the p53 signaling pathway (AID 651743; active means well fitted activation curve with a large enough effect in the signal ratio, not every such curve was filed as active; the % refers to the signal ratio; further: series mostly up to about 92 µM; % of control where 0% means no effect); details: HCT-116 p53RE-bla, beta-lactamase FRET ratio, 16 h; activation: stronger effect = higher value
Outline: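 p53RE-bla HCT-116 cells with a stably integrated beta-lactamase reporter under p53 response elements were plated, rested 5 hours at 37 C/5% CO2, then exposed to compounds in DMSO for 16 hours at 37 C. LiveBLAzer B/G FRET substrate was read after 2 hours at room temperature.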

[16] = qHTS assay for small molecule activators of the nuclear factor-kappa B (NF-kB) signaling pathway (AID 651749; active means well fitted activation curve with a large enough effect in the signal ratio; the % refers to the signal ratio; further: series mostly up to about 77 µM; % of control where 0% means no effect); details: NF-kB-bla ME-180 cells, beta-lactamase FRET ratio, 16 h; activation: stronger effect = higher value
Outline: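 ME-180 cells stably carrying a beta-lactamase reporter under an NF-kB response element were exposed to compound or DMSO vehicle for 16 hr at 37C, 5% CO2. Pathway activation was read by FRET, since reporter expression disrupts FRET.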

[17] = qHTS assay for environmental chemicals that activate the Aryl hydrocarbon Receptor (AhR) signaling pathway (AID 651777); details: 1A2-DRE human hepatoma cells, luciferase, 24 h; activation: stronger effect = higher value; further: % of control where 0% means no effect; nearly all actives have a fitted effect of over 15% in size
Outline: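 Human hepatoma 1A2-DRE cells stably carrying a DRE/CYP1A2 promoter–luciferase reporter, 1,200 cells/well, exposed to compound 24 hr at 37 C. Luciferase read by One-Glo luminescence after 30 min at room temperature; increased signal marks AhR activation.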

[18] = molecular target: Peroxisome proliferator-activated receptor alpha (Homo sapiens) (UniProt Q07869); experiment: qHTS assay for small molecule agonists of the peroxisome proliferator-activated receptor alpha (PPARalpha) signaling pathway (AID 651778); details: PathHunter PPARalpha complementation, chemiluminescence, 6 h; max response: stronger effect = higher value; further: % of control where 0% means no effect
Outline: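 Cells plated at 2,000/well and held overnight at 37 C, 5% CO2, then compound added by pin tool for 6 hr; after PathHunter detection reagent and 60 min at room temperature, chemiluminescence from enzyme complementation was read.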

[19] = qHTS assay for small molecule agonists of the antioxidant response element (ARE) signaling pathway measured by Nrf2-dependant transcriptional activity (AID 720636; active means well fitted curve in the direction sought with a large enough effect in the repeat runs; an effect the other way counts as inactive or inconclusive; further: % of control where 0% means no effect)
Outline: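 ARE-luc HepG2 cells carrying an Nrf2-responsive luciferase reporter, in medium with 1% dialyzed FBS, exposed to compound for 16 hr at 37 C, 5% CO2. Luminescence read 30 min after ONE-Glo addition.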

[20] = qHTS assay for small molecule agonists of the antioxidant response element (ARE) signaling pathway measured by Nrf2-dependant transcriptional activity - cell viability counter screen (AID 720653; active means well fitted curve in the direction sought with a large enough effect in the repeat runs; an effect the other way counts as inactive or inconclusive; further: on the % scale 0 is the no-effect control and ±100 the full control effect); details: ARE-bla HepG2 viability, CellTiter-Glo ATP luminescence, 16 h; max response: stronger effect = lower value
Outline: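 ARE-bla HepG2 cells (2,000/well) rested 5 hrs at 37C/5% CO2, then exposed to compounds in DMSO for 16 hrs. Viability was read in the same wells as intracellular ATP by luminescence, 30 min at room temperature after reagent addition.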

[21] = qHTS assay for cell viability of HEK293 cells (AID 743288); details: ATP luminescence (CellTiter-Glo), 18 h; max response: stronger effect = lower value; further: on the % scale 0 is the no-effect control and ±100 the full control effect; nearly all actives have a fitted effect of over 50% in size
Outline: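 HEK293 parental, 2,000 cells/well; ≥5 h pre-incubation 37 C; pintool compound addition; 18 h, 37 C; CellTiter-Glo 30 min RT; luminescence read.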

[22] = qHTS assay for cell viability of the p53RE-bla HCT-116 cell line (AID 743292); further: on the % scale 0 is the no-effect control and ±100 the full control effect; nearly all actives have a fitted effect of over 55% in size
Outline: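 CellSensor p53RE-bla HCT-116 cells (4,000/well) pre-incubated 5 h at 37 C, then exposed to compounds in DMSO for 16 h at 37 C. Viability read as ATP content by CellTiter-Glo luminescence after 30 min at room temperature.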

[23] = molecular target: Nuclear receptor subfamily 1 group I member 2 (Rattus norvegicus) (UniProt Q9R1A7); experiment: qHTS assay for small molecule activators of the rat pregnane X receptor (rPXR) signaling pathway (AID 651751; call rule not given here; further: 0% is about no effect); details: rPXR reporter cells, luciferase (One-Glo), 24 h
[24] = qHTS assay for small molecule activators of the human pregnane X receptor (PXR) signaling pathway (AID 720659; call rule not given here; further: 0% is about no effect)
[25] = qHTS for Inhibitors of the vitamin D receptor (VDR): Hit Validation using a Texas Red Assay (AID 602201); further: potency means the concentration at half of the fitted maximal effect
Outline: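 Fluorescence polarization (Ex 595/Em 615 nm) of Texas Red (7 nM) with 1.5 uM VDR-LBD and LG19078 (final concentrations). Compounds were incubated for 2 hours at room temperature.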

Retinoic acid receptor RXR-alpha (Homo sapiens), sequence (P19793 whole entry, looked up): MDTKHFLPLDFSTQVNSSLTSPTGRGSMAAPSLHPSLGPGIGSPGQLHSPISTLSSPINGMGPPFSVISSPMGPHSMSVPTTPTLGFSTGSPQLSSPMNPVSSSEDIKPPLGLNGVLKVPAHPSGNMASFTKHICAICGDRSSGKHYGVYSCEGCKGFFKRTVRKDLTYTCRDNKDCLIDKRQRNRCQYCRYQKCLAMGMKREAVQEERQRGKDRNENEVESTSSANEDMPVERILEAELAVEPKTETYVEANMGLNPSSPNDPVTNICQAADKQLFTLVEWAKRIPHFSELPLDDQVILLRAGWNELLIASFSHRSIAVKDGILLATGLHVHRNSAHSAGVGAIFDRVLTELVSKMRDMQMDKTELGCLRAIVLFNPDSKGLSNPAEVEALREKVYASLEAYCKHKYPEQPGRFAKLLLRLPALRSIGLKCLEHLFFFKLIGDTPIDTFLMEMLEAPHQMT
Vitamin D3 receptor (Homo sapiens), sequence (P11473 whole entry, looked up): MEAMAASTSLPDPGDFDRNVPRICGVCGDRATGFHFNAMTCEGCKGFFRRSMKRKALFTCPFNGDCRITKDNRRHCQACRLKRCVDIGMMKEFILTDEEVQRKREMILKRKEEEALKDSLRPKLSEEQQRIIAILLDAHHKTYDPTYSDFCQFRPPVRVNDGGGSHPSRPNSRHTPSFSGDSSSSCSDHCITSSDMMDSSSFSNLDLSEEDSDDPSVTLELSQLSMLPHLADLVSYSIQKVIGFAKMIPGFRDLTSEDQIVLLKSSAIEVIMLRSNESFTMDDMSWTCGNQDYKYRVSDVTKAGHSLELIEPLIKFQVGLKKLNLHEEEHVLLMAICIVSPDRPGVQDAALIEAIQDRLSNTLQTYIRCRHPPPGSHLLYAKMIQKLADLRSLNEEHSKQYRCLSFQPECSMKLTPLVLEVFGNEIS
Thyroid hormone receptor beta (Homo sapiens), sequence (P10828 whole entry, looked up): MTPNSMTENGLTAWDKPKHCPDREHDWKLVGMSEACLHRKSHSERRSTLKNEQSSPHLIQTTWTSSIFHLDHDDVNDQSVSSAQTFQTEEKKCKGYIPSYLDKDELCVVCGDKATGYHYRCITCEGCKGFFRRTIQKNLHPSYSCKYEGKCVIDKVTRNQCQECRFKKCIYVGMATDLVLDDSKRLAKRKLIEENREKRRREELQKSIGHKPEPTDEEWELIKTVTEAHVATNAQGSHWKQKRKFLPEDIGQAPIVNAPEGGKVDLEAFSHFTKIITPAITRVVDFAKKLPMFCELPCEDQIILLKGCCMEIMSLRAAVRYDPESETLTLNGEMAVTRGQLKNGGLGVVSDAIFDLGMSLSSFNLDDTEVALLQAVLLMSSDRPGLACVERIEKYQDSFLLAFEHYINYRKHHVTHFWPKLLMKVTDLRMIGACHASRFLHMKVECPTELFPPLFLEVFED
Peroxisome proliferator-activated receptor gamma (Homo sapiens), sequence (P37231 whole entry, looked up): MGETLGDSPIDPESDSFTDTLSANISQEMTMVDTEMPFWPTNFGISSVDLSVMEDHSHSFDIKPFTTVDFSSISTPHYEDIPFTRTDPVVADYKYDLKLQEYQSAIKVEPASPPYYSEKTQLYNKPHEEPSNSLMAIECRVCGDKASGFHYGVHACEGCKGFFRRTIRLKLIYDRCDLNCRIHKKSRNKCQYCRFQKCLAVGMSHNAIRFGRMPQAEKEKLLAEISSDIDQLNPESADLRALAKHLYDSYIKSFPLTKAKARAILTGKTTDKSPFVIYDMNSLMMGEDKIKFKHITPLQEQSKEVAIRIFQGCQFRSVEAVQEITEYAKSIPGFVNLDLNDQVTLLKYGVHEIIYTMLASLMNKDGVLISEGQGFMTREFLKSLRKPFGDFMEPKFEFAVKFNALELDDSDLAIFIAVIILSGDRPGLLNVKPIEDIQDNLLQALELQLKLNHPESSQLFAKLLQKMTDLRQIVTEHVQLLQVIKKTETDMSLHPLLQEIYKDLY
Peroxisome proliferator-activated receptor alpha (Homo sapiens), sequence (Q07869 whole entry, looked up): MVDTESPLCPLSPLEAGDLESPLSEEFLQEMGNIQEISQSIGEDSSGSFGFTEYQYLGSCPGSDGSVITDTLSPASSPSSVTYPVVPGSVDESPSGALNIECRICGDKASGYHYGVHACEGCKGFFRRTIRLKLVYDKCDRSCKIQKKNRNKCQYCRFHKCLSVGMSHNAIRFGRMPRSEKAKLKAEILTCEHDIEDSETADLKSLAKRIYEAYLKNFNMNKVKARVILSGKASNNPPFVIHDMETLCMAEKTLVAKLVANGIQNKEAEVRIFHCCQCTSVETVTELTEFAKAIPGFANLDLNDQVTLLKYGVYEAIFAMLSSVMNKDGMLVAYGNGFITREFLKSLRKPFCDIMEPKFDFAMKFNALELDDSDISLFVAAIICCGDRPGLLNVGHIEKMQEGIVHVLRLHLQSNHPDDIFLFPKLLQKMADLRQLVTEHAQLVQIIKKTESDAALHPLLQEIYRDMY
Peroxisome proliferator-activated receptor delta (Homo sapiens), sequence (Q03181 whole entry, looked up): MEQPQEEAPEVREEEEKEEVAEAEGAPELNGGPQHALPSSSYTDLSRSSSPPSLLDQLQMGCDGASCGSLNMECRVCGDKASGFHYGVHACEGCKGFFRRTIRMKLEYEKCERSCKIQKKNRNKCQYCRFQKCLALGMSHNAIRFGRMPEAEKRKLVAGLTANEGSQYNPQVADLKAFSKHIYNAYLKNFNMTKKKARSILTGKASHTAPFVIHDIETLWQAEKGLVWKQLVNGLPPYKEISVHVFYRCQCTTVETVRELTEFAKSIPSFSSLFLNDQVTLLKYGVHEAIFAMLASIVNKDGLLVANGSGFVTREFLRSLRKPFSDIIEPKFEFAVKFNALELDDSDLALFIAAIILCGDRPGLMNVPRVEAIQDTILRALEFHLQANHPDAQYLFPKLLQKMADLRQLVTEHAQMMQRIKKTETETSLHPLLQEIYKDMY
Nuclear receptor subfamily 1 group I member 2 (Rattus norvegicus), sequence (Q9R1A7 whole entry, looked up): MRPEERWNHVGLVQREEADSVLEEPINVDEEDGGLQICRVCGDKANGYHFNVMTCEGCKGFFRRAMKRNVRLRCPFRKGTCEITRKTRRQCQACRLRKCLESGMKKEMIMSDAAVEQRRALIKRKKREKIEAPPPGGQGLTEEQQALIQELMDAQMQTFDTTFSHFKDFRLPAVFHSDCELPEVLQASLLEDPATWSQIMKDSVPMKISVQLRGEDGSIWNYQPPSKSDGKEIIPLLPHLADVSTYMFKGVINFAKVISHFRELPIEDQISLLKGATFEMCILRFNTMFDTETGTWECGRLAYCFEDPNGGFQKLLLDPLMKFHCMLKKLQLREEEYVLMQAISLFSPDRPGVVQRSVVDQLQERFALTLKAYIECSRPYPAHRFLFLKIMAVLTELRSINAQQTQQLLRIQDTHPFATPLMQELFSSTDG
Glucocorticoid receptor (Homo sapiens), sequence (P04150 whole entry, looked up): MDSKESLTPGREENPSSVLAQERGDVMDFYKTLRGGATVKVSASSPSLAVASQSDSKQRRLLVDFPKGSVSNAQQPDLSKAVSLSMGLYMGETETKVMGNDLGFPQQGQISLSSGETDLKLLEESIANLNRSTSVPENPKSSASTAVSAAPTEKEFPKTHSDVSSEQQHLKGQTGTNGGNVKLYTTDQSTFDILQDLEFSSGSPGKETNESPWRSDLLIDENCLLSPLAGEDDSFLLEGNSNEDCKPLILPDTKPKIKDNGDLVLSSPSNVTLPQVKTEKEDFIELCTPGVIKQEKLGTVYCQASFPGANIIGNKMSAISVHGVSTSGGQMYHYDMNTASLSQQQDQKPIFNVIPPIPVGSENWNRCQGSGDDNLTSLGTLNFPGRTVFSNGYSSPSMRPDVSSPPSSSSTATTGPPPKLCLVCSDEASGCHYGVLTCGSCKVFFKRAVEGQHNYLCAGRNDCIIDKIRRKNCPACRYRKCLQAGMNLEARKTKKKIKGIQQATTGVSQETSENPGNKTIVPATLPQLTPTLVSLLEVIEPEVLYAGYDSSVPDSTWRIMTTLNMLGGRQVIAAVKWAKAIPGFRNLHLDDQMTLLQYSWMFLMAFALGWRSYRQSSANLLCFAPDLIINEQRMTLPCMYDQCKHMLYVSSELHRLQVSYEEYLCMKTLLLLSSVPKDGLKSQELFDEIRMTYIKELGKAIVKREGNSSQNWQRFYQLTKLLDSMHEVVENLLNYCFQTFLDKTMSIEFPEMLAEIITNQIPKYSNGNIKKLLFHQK

For Clc1nc(Cl)c(Cl)c(Cl)c1Cl, the Potency [1] was “inactive”, the max response [2] was 31.1% and the Potency [3] was “inactive”. The outcome [4] was “inactive”, the Potency [5] was “inactive” and the Potency [6] was “inactive”. The outcome [7] was “inactive”, the max response [8] was -3.68% and the Potency [9] was “inactive”. For the same compound, the Potency [10] was “inactive”, the max response [11] was -0.304% and the max response [12] was -25.7% (inactive). For the same compound, the activity change % (negative = inhibition) [13] was -13.1% (inactive), the Potency [14] was 17.2 µM (active) and the activation [15] was -0.354% (inactive). The activation [16] was -1.8% (inactive), the activation [17] was -0.0238% (inactive) and the max response [18] was -3.38% (inactive). For the same compound, the Potency [19] was “inactive”, the max response [20] was -5.53% (inactive) and the max response [21] was -14.3% (inactive). The Potency [22] was “inactive”, the max response [23] was -3.08% (inactive) and the outcome [24] was “inactive”.

With CS(=O)(=O)c1ccc(Cl)cc1 the Potency [1] was “inactive”, the max response [2] was 15.6% and the Potency [3] was “inactive”. The Potency [6] was “inactive”, the outcome [7] was “inactive” and the max response [8] was 0.314%. For the same compound, the Potency [9] was “inactive”, the Potency [10] was “inactive” and the max response [11] was -4.7%. The max response [12] was -18.5% (inactive), the activity change % (negative = inhibition) [13] was -10.2% (inactive) and the Potency [14] was “inactive”. The activation [17] was 0.81% (inactive), the max response [18] was -0.188% (inactive) and the max response [20] was 0.283% (inactive). The max response [21] was -17.3% (inactive), the Potency [22] was “inactive” and the max response [23] was 3.76% (inactive). The outcome [24] was “inactive”.

In the case of Nc1ncnc2c1ncn2[C@@H]1O[C@H](CNCc2ccc(-c3cc(C(F)(F)F)ccc3Cl)o2)[C@@H](O)[C@H]1O, the Potency [25] was “inactive”.

With O=C(CCN1CCc2ccccc2C(O)(c2ccccc2)C1)c1ccc2c(c1)OCCO2 (configuration not stated) the Potency [25] was “inactive”.

In the case of Cc1ccc(S(=O)(=O)CCC(=O)c2cccc([N+](=O)[O-])c2)cc1, the Potency [25] was 3.55 µM (active).

In the case of O=C(O)c1cccc(CN2C(=O)S/C(=C/c3cccc([N+](=O)[O-])c3)C2=O)c1, the Potency [25] was 20 µM (active).

In the case of COC(=O)c1ccccc1NC(=O)c1nc(S(=O)(=O)Cc2ccccc2)ncc1Cl, the Potency [25] was 3.16 µM (active).

In the case of CC(C)CN1C(=O)/C(=C(/C#N)C(=O)NC2CCCCC2)c2ccccc21, the Potency [25] was 3.55 µM (active).

In the case of Cc1oc2c(c1C(=O)c1ccc(Cl)cc1)C(=O)C(=O)c1ccccc1-2, the Potency [25] was 3.98 µM (active).

For O=C1/C(=C/c2cccnc2)CCC/C1=C\c1cccnc1, the Potency [25] was 31.6 µM (active).

For Cc1c(C(=O)Nc2nc(-c3ccccn3)cs2)oc2ccccc12, the Potency [25] was “inactive”.

With C#CCOc1ccc(/C=C2/C(=O)ON=C2C)cc1Br the Potency [25] was “inactive”.

With O=C(/C=C/c1ccc(Cl)cc1)c1ccc([N+](=O)[O-])o1 the Potency [25] was 2.82 µM (active).

With CC(=O)NC1=CC(=O)c2nonc2C1=O the Potency [25] was 3.16 µM (active).

In the case of CC(C)c1nnc(NC(=O)CCS(=O)(=O)c2nc(-c3cccs3)cc(C(F)(F)F)n2)s1, the Potency [25] was “inactive”.

With CN1CCN(C(=S)C(=O)Nc2ccc(Br)cc2)CC1 the Potency [25] was 17.8 µM (active).
